TMEM16A act: TMEM16A chloride channel activators or potentiators, primary screen, cell-based, HTS; B-score at 10 µM; Anoctamin-1 (Mus musculus), Q8BHY3; AID 623877, 2012; actives 0.3% (n = 340,000); HEK293 TMEM16A/YFP-H148Q/I152L, iodide quench fluorescence; active compounds read low;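 active = fluorescence-ratio B-score plate-corrected deviation score at least 3 library SD below zero, with starting fluorescence score within 5 deviations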;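 also: channel opened by trigger with iodide after compound preincubation; score built on the fluorescence ratio of max minus min over baseline; more negative score means more quench and so TMEM16A activation or potentiation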
Target sequence (Q8BHY3 whole entry, looked up): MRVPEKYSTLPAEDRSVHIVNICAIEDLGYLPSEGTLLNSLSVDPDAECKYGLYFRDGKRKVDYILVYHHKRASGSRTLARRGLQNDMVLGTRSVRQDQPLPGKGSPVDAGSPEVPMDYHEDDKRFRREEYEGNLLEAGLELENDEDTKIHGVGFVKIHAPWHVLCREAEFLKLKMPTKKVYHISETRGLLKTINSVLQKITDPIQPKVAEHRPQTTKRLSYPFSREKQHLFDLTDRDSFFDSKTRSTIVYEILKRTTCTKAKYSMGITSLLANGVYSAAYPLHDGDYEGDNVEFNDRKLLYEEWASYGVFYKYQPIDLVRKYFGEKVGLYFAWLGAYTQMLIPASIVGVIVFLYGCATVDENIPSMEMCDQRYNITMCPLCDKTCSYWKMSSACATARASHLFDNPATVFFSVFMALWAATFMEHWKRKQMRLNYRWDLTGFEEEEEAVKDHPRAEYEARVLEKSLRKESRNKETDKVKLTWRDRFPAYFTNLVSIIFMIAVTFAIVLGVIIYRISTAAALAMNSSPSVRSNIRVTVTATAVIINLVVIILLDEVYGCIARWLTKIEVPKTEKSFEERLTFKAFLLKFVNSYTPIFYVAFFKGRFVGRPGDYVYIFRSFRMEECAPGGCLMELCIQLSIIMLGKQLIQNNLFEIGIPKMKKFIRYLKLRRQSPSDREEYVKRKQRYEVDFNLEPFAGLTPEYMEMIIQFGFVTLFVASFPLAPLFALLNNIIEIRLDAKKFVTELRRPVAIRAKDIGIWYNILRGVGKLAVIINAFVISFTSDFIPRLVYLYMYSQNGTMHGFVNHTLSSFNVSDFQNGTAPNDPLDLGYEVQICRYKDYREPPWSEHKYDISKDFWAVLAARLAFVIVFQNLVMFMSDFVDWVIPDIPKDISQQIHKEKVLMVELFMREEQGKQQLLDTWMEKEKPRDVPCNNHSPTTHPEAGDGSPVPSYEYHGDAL
CHO-K1 Ca antag: M1 antagonist counterscreen hit in parental CHO-K1 cells; ATP-induced calcium, Fluo-8 fluorescence; inhibition, % at 3 µM; actives 0.6% (n = 360,000); AID 602250;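 active = inhibition above a per-plate cutoff, the plate's mean sample inhibition plus 3 SD, cut at about 24% in these data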
CHO-K1 Ca ag: counter-screen for M1 agonists: effect in parental CHO-K1 cells. Fluo-8 calcium fluorescence; scaled to maximal ATP response, vehicle zero. activation, % at 3 µM. actives 0.48% (n = 360,000); in the data active = activation above about 15%;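 also: untransfected CHO-K1 host cells lacking M1 receptor as counterscreen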
ANO1 block: TMEM16A chloride channel inhibitors, primary screen, cell-based, HTS; actives 1.2% (n = 310,000); AID 588511, 2011; Anoctamin-1 (Mus musculus), Q8BHY3; normalized B-score (activity score, 25-100; higher = stronger inhibition) at 10 µM; HEK293 TMEM16A/YFP iodide influx fluorescence, ionomycin;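 active = ratio plate-corrected score three or more library SD toward inhibition, starting fluorescence score within five deviations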;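 also: score derived from kinetic fluorescence span divided by baseline fluorescence per well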
CHO-K1 Ca PAM: nonselective calcium activators in parental CHO-K1 cells, primary screen, counter-screen for M1 PAM project, cell-based, Fluo-8 calcium fluorescence, full deck, 1536-well. actives 0.02% (n = 360,000). activation, % at 3 µM. ATP EC20; 0% at ATP EC20, 100% at ATP max;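 active = activation above the run cutoff, the mean activation of all test compounds plus 3 SD, cut at about 40% in these data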;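 also: peak over basal fluorescence ratio in a 140 s read after ATP addition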
NTR1 ag: agonists of human NTR1, primary screen, imaging, U2OS cells, beta-arrestin-GFP, high content. activation, % at 20 µM. NTR1-U2OS beta-arrestin-GFP spot imaging, agonist mode. Neurotensin receptor type 1 (Homo sapiens), P30989. AID 493036, 2011. actives 0.17% (n = 330,000);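 active = activation at or above 40% of the spot to cytoplasm intensity ratio, with at least 20 cells analyzed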
Numbers stand for hits. Only some compounds are listed: those with a hit (about 2.2% of all), similar ones and a draw of the others.

`O=C(Nc1ccccc1)c1ccc(S(=O)(=O)N2CCCC2)cc1` gave TMEM16A act inactive, CHO-K1 Ca antag inactive, CHO-K1 Ca ag inactive, ANO1 block inactive, CHO-K1 Ca PAM inactive and NTR1 ag inactive.
`Cc1cc(/C=N/NC(N)=S)c(C)n1-c1ccc(Cl)cc1` gave TMEM16A act inactive, CHO-K1 Ca antag inactive, CHO-K1 Ca ag 17.9, ANO1 block inactive, CHO-K1 Ca PAM inactive and NTR1 ag inactive.
COc1cc(OC)cc(-c2cc3nc(C)c(CCC(=O)O)c(C)n3n2)c1 was read as TMEM16A act inactive, CHO-K1 Ca antag 39.1, CHO-K1 Ca ag inactive, ANO1 block inactive and CHO-K1 Ca PAM inactive.
Cc1[nH]nc(SCC(=O)NC(C)c2ccccc2)c1[N+](=O)[O-] (stereo not given) was read as TMEM16A act inactive, CHO-K1 Ca antag 25.4, CHO-K1 Ca ag inactive, ANO1 block inactive, CHO-K1 Ca PAM inactive and NTR1 ag inactive.
`O=C(NCc1cccnc1)/C(=C\c1ccc(-c2ccc(Cl)c(Cl)c2)o1)S(=O)(=O)c1ccccc1` gave TMEM16A act -6.1, CHO-K1 Ca antag inactive, CHO-K1 Ca ag inactive, ANO1 block inactive and CHO-K1 Ca PAM inactive.
For Cc1ccccc1C(=O)NCC(=O)c1ccccc1 the results were TMEM16A act inactive, CHO-K1 Ca antag inactive, CHO-K1 Ca ag inactive, ANO1 block inactive, CHO-K1 Ca PAM inactive and NTR1 ag inactive.
O=Nc1ccc(NOC(=O)c2ccccc2Br)cc1 was read as TMEM16A act inactive, CHO-K1 Ca antag inactive, CHO-K1 Ca ag inactive, ANO1 block inactive, CHO-K1 Ca PAM inactive and NTR1 ag inactive.
For N#CCCn1nc(-c2ccc(Br)cc2)cc1Nc1ccccc1NC(=O)C(F)(F)F the results were TMEM16A act inactive, CHO-K1 Ca antag inactive, CHO-K1 Ca ag inactive, ANO1 block 100, CHO-K1 Ca PAM inactive and NTR1 ag inactive.
Screening O=c1c2ccccc2nc2n1CCc1ccc(Br)cc1-2 returned CHO-K1 Ca antag inactive, CHO-K1 Ca ag inactive and CHO-K1 Ca PAM inactive.
For CCc1cc(OCCCCNCc2ccccc2)ccc1Cl the results were TMEM16A act inactive, CHO-K1 Ca antag inactive, CHO-K1 Ca ag 16.8, ANO1 block inactive, CHO-K1 Ca PAM inactive and NTR1 ag inactive.
For CCOC(=O)C1CCN(c2ncnc3c(C)csc23)CC1 the results were TMEM16A act inactive, CHO-K1 Ca antag inactive, CHO-K1 Ca ag 15.4, ANO1 block inactive, CHO-K1 Ca PAM inactive and NTR1 ag inactive.
Screening CC(C)(C)NC(=O)c1ccccc1-c1nc2ccccc2s1 returned TMEM16A act inactive, CHO-K1 Ca antag inactive, CHO-K1 Ca ag 33, ANO1 block inactive, CHO-K1 Ca PAM inactive and NTR1 ag inactive.
For O=C(NNC(=O)c1cccc2ccccc12)c1ccc(-c2ccccc2)cc1 the results were TMEM16A act -15.3, CHO-K1 Ca antag inactive, CHO-K1 Ca ag inactive, ANO1 block inactive, CHO-K1 Ca PAM inactive and NTR1 ag inactive.
CCOc1ccc(NC(=O)COc2ccc(C(=O)NCc3cccnc3)cc2OC)cc1 was read as TMEM16A act inactive, CHO-K1 Ca antag inactive, CHO-K1 Ca ag inactive, ANO1 block inactive, CHO-K1 Ca PAM inactive and NTR1 ag inactive.
O=C1N/C(=C\c2ccc(O)cc2)C(=O)c2ccccc21 was read as TMEM16A act inactive, CHO-K1 Ca antag inactive, CHO-K1 Ca ag inactive, ANO1 block 25, CHO-K1 Ca PAM inactive and NTR1 ag inactive.
`c1ccc(CNc2nc(NCc3ccccc3)c3sccc3n2)cc1` gave CHO-K1 Ca antag inactive, CHO-K1 Ca ag 27.5 and CHO-K1 Ca PAM inactive.
Screening CCOC(=O)c1c(CC(C)C)csc1NC(=O)CCl returned TMEM16A act inactive, CHO-K1 Ca antag inactive, CHO-K1 Ca ag inactive, ANO1 block inactive, CHO-K1 Ca PAM inactive and NTR1 ag inactive.
For O=c1[nH][nH]c2c1[C@H](c1ccc(F)cc1)O[C@H](CCC(F)(F)F)C2 the results were CHO-K1 Ca antag inactive, CHO-K1 Ca ag inactive and CHO-K1 Ca PAM inactive.
For COCCn1c(C)cc(C(=O)CSc2nc3ccccc3c(=O)[nH]2)c1C the results were TMEM16A act inactive, CHO-K1 Ca antag inactive, CHO-K1 Ca ag inactive, ANO1 block inactive, CHO-K1 Ca PAM inactive and NTR1 ag inactive.
Screening Nc1ccc(-c2c3ccc(=O)cc-3oc3cc(O)ccc23)c(C(=O)O)c1 returned TMEM16A act inactive, CHO-K1 Ca antag 29.2, CHO-K1 Ca ag 108.4, CHO-K1 Ca PAM inactive and NTR1 ag inactive.
Screening N#Cc1ccc(-c2nc3ccc(Cl)cn3c2Cc2ccccc2)cc1 returned CHO-K1 Ca antag inactive, CHO-K1 Ca ag inactive and CHO-K1 Ca PAM inactive.
`COCCn1c(C)cc(C(=O)CSc2ccc3ccccc3n2)c1C` gave TMEM16A act inactive, CHO-K1 Ca antag inactive, CHO-K1 Ca ag inactive, ANO1 block 25, CHO-K1 Ca PAM inactive and NTR1 ag inactive.
Screening COc1cnc(-c2ccccn2)nc1Oc1ccc(Cl)cc1 returned TMEM16A act inactive, CHO-K1 Ca antag 24.4, CHO-K1 Ca ag inactive, ANO1 block inactive, CHO-K1 Ca PAM inactive and NTR1 ag inactive.
CCNC(=O)C1(C)CCCN(C(=O)c2nc3ccccc3s2)C1 (stereo not given) was read as CHO-K1 Ca antag inactive, CHO-K1 Ca ag inactive and CHO-K1 Ca PAM inactive.
Screening CC(C)C[C@@H]1CC2=C(C(=O)OC(C)(C)O2)[C@H](CCc2ccccc2)O1 returned CHO-K1 Ca antag inactive, CHO-K1 Ca ag inactive and CHO-K1 Ca PAM inactive.
Screening CC1CN(C(=O)c2ccc(S(=O)(=O)Nc3cccc(C(F)(F)F)c3)cc2)CC(C)O1 (stereo not given) returned TMEM16A act inactive, CHO-K1 Ca antag inactive, CHO-K1 Ca ag 21.5, ANO1 block inactive, CHO-K1 Ca PAM inactive and NTR1 ag inactive.
Clc1ccc(-c2nc(N3CCCCC3)nc3ccccc23)cc1 was read as TMEM16A act inactive, CHO-K1 Ca antag inactive, CHO-K1 Ca ag inactive, ANO1 block inactive, CHO-K1 Ca PAM inactive and NTR1 ag inactive.
Screening N=c1occ(C(=O)c2cc(F)ccc2O)cc1C(=O)NC1CCCCC1 returned TMEM16A act inactive, CHO-K1 Ca antag 23.7, CHO-K1 Ca ag inactive, ANO1 block inactive, CHO-K1 Ca PAM inactive and NTR1 ag inactive.
Cc1ccc2c(c1)nnn2C1CCN(S(=O)(=O)c2ccc(C(=O)O)cc2)CC1 was read as TMEM16A act inactive, CHO-K1 Ca antag inactive, CHO-K1 Ca ag inactive, ANO1 block inactive, CHO-K1 Ca PAM inactive and NTR1 ag inactive.
For COc1cc(Nc2ccn3nccc3n2)cc(OC)c1OC the results were CHO-K1 Ca antag inactive, CHO-K1 Ca ag inactive and CHO-K1 Ca PAM inactive.
`CC1=C(C(=O)N(C(C)C)C(C)C)CC(CC(=O)NCCN2CCOCC2)C(=O)N1CCC1=CCCCC1` (stereo not given) gave CHO-K1 Ca antag inactive, CHO-K1 Ca ag inactive and CHO-K1 Ca PAM inactive.
